Screens as filed in PubChem.
Only some compounds are listed: those with a hit (about 2.9% of all), similar ones and a draw of the others.
KDM5B inhibitor = Primary screen for KDM5B Histone Demethylases FDH-coupled qHTS; Lysine-specific demethylase 5B (Homo sapiens), Q9UGL1; KDM5B demethylase, FDH-coupled NADH fluorescence (FDH is formaldehyde dehydrogenase); Potency, µM (series often up to 57.7 µM), actives largely listed as inhibitors; 220,000 compounds, 2.6% hits; AID 1347165, 2019; further: nearly all actives have a fitted effect of over 70% in size
Target sequence (Q9UGL1 whole entry, looked up): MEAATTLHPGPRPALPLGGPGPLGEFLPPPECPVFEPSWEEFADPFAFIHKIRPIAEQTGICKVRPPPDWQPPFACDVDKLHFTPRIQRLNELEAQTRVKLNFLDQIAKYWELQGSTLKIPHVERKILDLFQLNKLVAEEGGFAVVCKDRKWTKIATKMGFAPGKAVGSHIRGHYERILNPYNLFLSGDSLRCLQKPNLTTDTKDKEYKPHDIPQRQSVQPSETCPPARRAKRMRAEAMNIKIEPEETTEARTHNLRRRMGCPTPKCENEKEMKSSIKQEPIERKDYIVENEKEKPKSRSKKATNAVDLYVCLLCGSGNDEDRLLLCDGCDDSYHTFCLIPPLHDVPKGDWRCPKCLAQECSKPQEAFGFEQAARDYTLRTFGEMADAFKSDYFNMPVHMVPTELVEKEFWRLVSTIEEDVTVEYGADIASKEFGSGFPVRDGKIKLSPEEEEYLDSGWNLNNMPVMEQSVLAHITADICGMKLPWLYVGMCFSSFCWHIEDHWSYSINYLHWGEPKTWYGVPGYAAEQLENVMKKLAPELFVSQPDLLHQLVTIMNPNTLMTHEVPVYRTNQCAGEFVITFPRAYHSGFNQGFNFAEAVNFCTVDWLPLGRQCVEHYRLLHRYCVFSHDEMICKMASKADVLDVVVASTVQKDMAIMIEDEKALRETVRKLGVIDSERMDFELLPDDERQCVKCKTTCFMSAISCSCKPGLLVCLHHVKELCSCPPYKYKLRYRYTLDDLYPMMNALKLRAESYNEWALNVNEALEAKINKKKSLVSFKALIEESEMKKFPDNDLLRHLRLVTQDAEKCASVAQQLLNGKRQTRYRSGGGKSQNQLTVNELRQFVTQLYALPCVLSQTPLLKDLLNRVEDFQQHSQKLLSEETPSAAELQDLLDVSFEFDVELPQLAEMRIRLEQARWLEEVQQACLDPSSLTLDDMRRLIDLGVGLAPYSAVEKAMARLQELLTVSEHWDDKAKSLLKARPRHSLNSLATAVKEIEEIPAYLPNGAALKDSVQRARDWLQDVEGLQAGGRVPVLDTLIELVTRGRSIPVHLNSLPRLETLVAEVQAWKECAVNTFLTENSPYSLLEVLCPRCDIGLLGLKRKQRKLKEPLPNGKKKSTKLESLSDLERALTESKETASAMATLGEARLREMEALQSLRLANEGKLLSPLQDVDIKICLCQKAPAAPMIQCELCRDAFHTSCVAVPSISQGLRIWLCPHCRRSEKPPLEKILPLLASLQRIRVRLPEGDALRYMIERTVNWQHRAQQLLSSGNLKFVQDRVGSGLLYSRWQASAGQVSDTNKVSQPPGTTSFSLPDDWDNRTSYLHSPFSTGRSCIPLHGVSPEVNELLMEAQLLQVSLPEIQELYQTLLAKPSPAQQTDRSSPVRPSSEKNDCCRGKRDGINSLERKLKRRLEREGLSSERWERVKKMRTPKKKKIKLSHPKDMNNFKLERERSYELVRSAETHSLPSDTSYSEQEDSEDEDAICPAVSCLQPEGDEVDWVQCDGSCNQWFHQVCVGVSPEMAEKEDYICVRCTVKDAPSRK
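Compound dilutions met 200 nM (final) KDM5BΔAP for 10 min at room temperature before substrate addition. The substrate mix held 12.5 µM H3K4me3 with cofactors 25 µM α-ketoglutarate and 50 µM Fe²⁺. NADH signal gain over 30 min defined activity.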
SNCA viab count = GF-AFC viability counterscreen for inhibitors of alpha-synuclein gene (SNCA) expression; HEK-293-SNCA-luc viability, GF-AFC fluorescence, 24 h; Potency, µM (series often up to 57.1 µM), actives largely listed as cytotoxic; 150,000 compounds, 0.12% hits; AID 1671193, 2021; further: nearly all actives have a fitted effect of over 30% in size
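Cytotoxicity counterscreen: after 24 h compound treatment of genome-edited SNCA-luciferase HEK-293 cells, live-cell protease substrate GF-AFC read by fluorescence after 30 min; activity scaled between DMSO (0%) and medium-only (-100%), curves Hill-fitted.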
SNCA expr inh = Primary qHTS assay for inhibitors of alpha-synuclein gene (SNCA) expression; 140,000 compounds, 0.17% hits; Potency, µM (titrated, usually from 57.2 µM), hits mostly inhibitors; HEK-293 SNCA-luciferase knock-in, luminescence, 24 h; further: nearly all actives have a fitted effect of over 45% in size
IP6K1 inh = Primary qHTS assay for small molecule inhibitors of Inositol hexaphosphate kinase 1 (IP6K1) | IP6K1 kinase, ADP-Glo luminescence, 2 h; hits give low values | 140,000 compounds, 0.81% hits | activity change, % (series mostly up to about 58 µM); in the data active means activity change below about -25%
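ADP-Glo luminescence measures ADP made by human IP6K1 during a 2 h RT reaction with ATP/IP6 (mix at 1.3 mM/130 uM); top library doses 57.5 and 19.1 uM final.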
IP6K1 inh cnf = Confirmatory qHTS assay for small molecule inhibitors of Inositol hexaphosphate kinase 1 (IP6K1) | recombinant IP6K1 kinase, ADP-Glo luminescence, 2 h | 1,200 compounds, 13% hits | shares compounds with IP6K1 inh | Potency, µM (doses to about 49 µM), hits mostly inhibitors | AID 1645852, 2021; further: nearly all actives have a fitted effect of over 65% in size
Each line names hits and unclear results; the compound was inactive in the other large screens (follow-up assays come after a bar, where shown); ! = not active in a repeat. Unless noted, the call rests on the fitted dose curve; in most records, active means well fitted curve in the direction sought with a large enough effect; inconclusive means small, poorly fitted or top-dose-only effect, or another doubt; inactive means no such curve, though single readings can be large; an effect the other way counts as inactive or inconclusive.

O=C(Nc1ccc2c(N3CCCC3)ncnc2c1)c1ccc(Br)cc1	KDM5B inhibitor inconclusive, SNCA viab count inconclusive, SNCA expr inh inconclusive
O=C(C1CN(C2CCCCC2)C(=O)N1)N1CCc2ccccc2C1 (centres undefined)	none (no result: KDM5B inhibitor)
Cc1ccc(-c2cccc(CN3CCCC(NC(=O)c4ccccc4F)C3)c2)cc1Cl (centres undefined)	none (no result: KDM5B inhibitor, SNCA viab count, SNCA expr inh)
Cc1ncc(CC(=O)NCc2ccc3[nH]c(-c4ccccc4F)c(C)c3c2)c(=O)[nH]1	KDM5B inhibitor inconclusive
CC(C)[C@H](CO)Nc1nc(Nc2ccc(C(=O)O)c(Cl)c2)c2ncn(C(C)C)c2n1	SNCA expr inh inconclusive (no result: KDM5B inhibitor) | IP6K1 inh cnf inactive
O=C1CCN(C[C@@H](O)COCc2ccccc2)c2cc3c(cc2CN1C1CCCC1)OCO3	none (no result: KDM5B inhibitor, SNCA viab count, SNCA expr inh)
Cc1ccc(F)cc1NC(=O)c1cc(-c2ccc[nH]2)n[nH]1	none | IP6K1 inh cnf inconclusive
COc1ccc(NC(=O)CN2CCN(S(=O)(=O)c3ccc(Br)cc3)CC2)cc1	IP6K1 inh -30 | IP6K1 inh cnf inactive
COCCNC(=O)c1ccc2c(c1)N(C)C(CC(=O)N1CCCCC1)CO2 (centres undefined)	KDM5B inhibitor inconclusive
CCN(C(=O)CSc1nc(-c2ccccc2)no1)c1cccc(C)c1	SNCA viab count inconclusive, SNCA expr inh inconclusive, IP6K1 inh -43.6 | IP6K1 inh cnf inactive
COc1ccccc1-c1cccc(C(=O)N2CCC[C@H]2C(=O)NCCc2ccc(Cl)cc2)c1	none (no result: KDM5B inhibitor)
CC(C)N(CC1CC1)C(=O)CC1COc2ccc(C(=O)N(C)C)cc2N1C (centres undefined)	KDM5B inhibitor inconclusive
CCn1c(=O)c2cc(C(=O)N(CC(C)C)CC(C)C)sc2c2ccccc21	IP6K1 inh -26 | IP6K1 inh cnf inactive
CNC(=O)CCc1ccc2c(c1)CN(C(C)=O)CCO2	none
COc1cccc(NC(=O)CSc2ncc(S(=O)(=O)c3ccc(C)c(C)c3)c(=O)[nH]2)c1	SNCA expr inh inconclusive, IP6K1 inh -29.3 | IP6K1 inh cnf inconclusive
COC(=O)NC1CCN(Cc2cccc(-c3cccs3)c2)CC1	none (no result: KDM5B inhibitor)
CC(C)NC(=O)N1CCN(c2nccc(Nc3ccccc3Cl)n2)CC1	none (no result: KDM5B inhibitor)
COc1ccc(OCC(=O)Nc2ncc(-c3ccc(OC)nc3)c3c2OCC3)cc1	none
CCc1nnc(NS(=O)(=O)c2ccc(NC(=S)NC(=O)/C=C/c3ccc(F)cc3)cc2)s1	IP6K1 inh -29 (no result: KDM5B inhibitor, SNCA expr inh) | IP6K1 inh cnf 21µM
COc1cc(-c2cnc3ccccc3c2)cc2c1OCCNC2	none
O=C1CC2(CCN(C(=O)C3CCCN(C(=O)Cc4ccc(F)cc4)C3)CC2)Oc2ccccc2N1 (centres undefined)	none (no result: KDM5B inhibitor)
Cc1nc(NC2CCCC2)ncc1C(=O)O	KDM5B inhibitor inconclusive
O=c1cc(-c2ccc(O)cc2)oc2cc(O)cc(O)c12	none (no result: KDM5B inhibitor, IP6K1 inh) | IP6K1 inh cnf 1.46µM
COc1cc2nc(Nc3ccc(C)c(C)c3)nc(N)c2cc1OC	KDM5B inhibitor inconclusive, SNCA viab count inconclusive, SNCA expr inh inconclusive
Cc1ccc(CC(=O)NCc2nc(-c3ccccc3)no2)cc1	IP6K1 inh -27 | IP6K1 inh cnf inactive
O=C(c1ccc(N2CCCC(CO)C2)nc1)N1CCC(N2CCOCC2)CC1 (centres undefined)	KDM5B inhibitor inconclusive, IP6K1 inh -34.9 | IP6K1 inh cnf inactive
COc1ccc(NC(=O)C(=O)NCC2(c3ccccc3)CCCC2)c(OC)c1	IP6K1 inh -26.7 | IP6K1 inh cnf inactive
O=C(O)c1ccc(Nc2ncc3c(n2)-c2ccc(Cl)cc2C(c2c(F)cccc2F)=NC3)cc1	IP6K1 inh -49 (no result: KDM5B inhibitor) | IP6K1 inh cnf 10µM
Cc1nn(-c2ccccc2)c2c1C(C1CC1)N(C1CN(C(=O)c3ccccn3)C1)C2=O (centres undefined)	none (no result: KDM5B inhibitor, SNCA viab count, SNCA expr inh)
Cc1ccc(-c2cc3c(=O)n(CCNC(=O)c4ccc5ccccc5n4)ccn3n2)cc1C	KDM5B inhibitor inconclusive
Cc1ccn2c(Nc3ccc4c(c3)OCCO4)c(-c3cccs3)nc2c1	KDM5B inhibitor inconclusive, IP6K1 inh -27 | IP6K1 inh cnf inactive
O=C(NCCCN1CCCCCC1)c1ccc2c(c1)sc1nc(-c3ccccc3)cn12	KDM5B inhibitor inconclusive, SNCA viab count inconclusive, IP6K1 inh -50 | IP6K1 inh cnf inconclusive
CCC(C(=O)N1CCN(c2cc(Cl)ccc2C)CC1)n1nc(C)n2c(cc3occc32)c1=O (centres undefined)	KDM5B inhibitor inconclusive, IP6K1 inh -25.9 | IP6K1 inh cnf inactive
COc1cc2ncnc(Nc3cccc(I)c3)c2cc1OC	IP6K1 inh -33 (no result: KDM5B inhibitor, SNCA expr inh) | IP6K1 inh cnf 12µM
COc1ccc2c(c1)CCN=C2C[C@H]1CN(C(=O)c2ccc(F)cc2)CC[C@H]1CC(=O)O	KDM5B inhibitor inconclusive
c1cnc2nc(-c3c[nH]c4ncccc34)[nH]c2c1	KDM5B inhibitor inconclusive, IP6K1 inh -44! | IP6K1 inh cnf inconclusive
O=C(NC1CCCC1)C1CCCCN1Cc1ccc(-c2cccs2)cc1 (centres undefined)	SNCA expr inh inconclusive (no result: KDM5B inhibitor)
Cc1ccc(S(=O)(=O)c2nc(-c3ccco3)oc2SCC(=O)c2ccc(Cl)cc2)cc1	none
COc1ccc(C(=O)Nc2ccc(-c3noc([C@@H]4CCCN4Cc4ccncc4)n3)cn2)cc1	KDM5B inhibitor inconclusive
COc1ccc(N2CC(c3noc(-c4ccc(OC)cc4OC)n3)CC2=O)cc1 (centres undefined)	none
OC1CCN(c2cc(N3CCOC(c4ccc(F)cc4)C3)ncn2)CC1 (centres undefined)	none
CCOCCNC(=O)CNC(=O)c1cccc(-c2ccc(SC)cc2)c1	none (no result: KDM5B inhibitor)
COc1ccccc1-c1ccc(CN2CCCCC2C(=O)NCc2ccccc2Cl)cc1 (centres undefined)	none (no result: KDM5B inhibitor, SNCA viab count, SNCA expr inh)
CCOc1ccc(CNC(=O)C2CCN(S(=O)(=O)c3cn(C)cn3)CC2)cc1	IP6K1 inh -26.3 | IP6K1 inh cnf inactive
COc1ccc(NC(=O)c2ccc3c(SCC(=O)O)c4c(nc3c2)CCCC4)c(OC)c1	KDM5B inhibitor inconclusive, IP6K1 inh -25.7 | IP6K1 inh cnf inactive
COc1ccc(-c2cc3nc(N)cc(=O)n3[nH]2)cc1	KDM5B inhibitor inconclusive, IP6K1 inh -48 | IP6K1 inh cnf inconclusive
O=C(NCc1ccco1)c1ccc2c(c1)N(Cc1ccccc1)C(=O)c1ccccc1S2	KDM5B inhibitor inconclusive, SNCA viab count inconclusive, SNCA expr inh inconclusive, IP6K1 inh -27.5 | IP6K1 inh cnf inconclusive
N#Cc1cccc(CN[C@H]2[C@H](O)[C@H](O)C[C@@H]2c2ccc(N3CCOCC3)nc2)c1	KDM5B inhibitor inconclusive
CC(=O)c1c(C)nn(C(C)CC(=O)N2CCc3c(nc(N)[nH]c3=O)C2)c1C (centres undefined)	none
CCn1ncc(NC(=O)Cn2ncc3cc(-c4ccc(C(=O)N(C)C)cc4)ccc32)n1	KDM5B inhibitor inconclusive
c1cn(-c2ccc(-c3nc(C4CCOC4)no3)cc2)cn1 (centres undefined)	IP6K1 inh -28 | IP6K1 inh cnf inactive
NS(=O)(=O)c1ccc(Nc2nc(OCC3CCCCC3)c3[nH]cnc3n2)cc1	SNCA viab count inconclusive, IP6K1 inh -46.7 (no result: KDM5B inhibitor) | IP6K1 inh cnf 4.11µM
